Results filed as inconclusive are left out. Entries that show only a call come without a potency. Values without a mark were called inactive. Calls of active or inactive are those of the source. The call rests on the fitted dose curve; in most records, active means well fitted curve in the direction sought with a large enough effect; inconclusive means small, poorly fitted or top-dose-only effect, or another doubt; inactive means no such curve, though single readings can be large; an effect the other way counts as inactive or inconclusive.
Tests used:
[1] = system: Zika virus NS2B-NS3 protease (unlinked complex); test: Primary screen GU Rhodamine qHTS for Zika virus inhibitors: Unlinked NS2B-NS3 protease assay (AID 1347159); further: nearly all actives have a fitted effect of over 60% in size; further: potency means the concentration at half of the fitted maximal effect
Method in brief: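 Enzyme 25 nM in Tris-HCl pH 8.0 + 0.01% Tween 20; compounds up to 114 microM, 15 min RT dark; + Rhod110 substrate 1.5 microM; read t0 and 15 min; delta fluorescence → % inhibition → 4-parameter Hill fit.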

[2] = system: Zika virus NS2B-NS3 protease (linked construct); test: Primary screen NINDS Rhodamine qHTS for Zika virus inhibitors (AID 1347160); further: nearly all actives have a fitted effect of over 55% in size; further: potency means the concentration at half of the fitted maximal effect
Method in brief: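 Enzyme (25 nM, linked NS2B-NS3) was preincubated 15 min with compound in 10 mM Tris-HCl pH 8.0, 0.01% Tween 20. Rhodamine110 substrate (1.5 microM) was then added and fluorescence read at start and after 15 min.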

[3] = OV-KATE Cancer Cell Toxicity qHTS against the NCATS CANVASS Library (AID 1347345); conditions: OV-KATE cells viability, CellTiter-Glo luminescence, 72 h; further: potency means the concentration at half of the fitted maximal effect
Method in brief: (§1)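 Toxicity is measured over 72 h of compound exposure at 37 degrees C under 5% CO2. Each well holds 1000 cells, pre-incubated for 4 hours before dosing across an 11-point range. CellTiter-Glo luminescence gives viability.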

[4] = HPAF-II Cancer Cell Toxicity qHTS against the NCATS CANVASS Library (AID 1347346); conditions: HPAF-II viability, CellTiter-Glo ATP luminescence, 72 h; further: potency means the concentration at half of the fitted maximal effect; nearly all actives have a fitted effect of over 55% in size
Method in brief: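 1000 HPAF-II cells/well; 4 h pre-incubation; 11-pnt compound titration; 72 h, 37 degrees C/5% CO2; CellTiter-Glo, 15 min RT; luminescence read.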

[5] = UWB1.289 Cancer Cell Toxicity qHTS against the NCATS CANVASS Library (AID 1347347); conditions: UWB1.289 viability, CellTiter-Glo luminescence, 72 h; further: potency means the concentration at half of the fitted maximal effect; nearly all actives have a fitted effect of over 60% in size
Method in brief: as §1

[6] = OV-SAHO Cancer Cell Toxicity qHTS against the NCATS CANVASS Library (AID 1347348); conditions: OV-SAHO viability, CellTiter-Glo luminescence, 72 h; further: potency means the concentration at half of the fitted maximal effect; nearly all actives have a fitted effect of over 55% in size
Method in brief: as §1

[7] = Panc-1005 Cancer Cell Toxicity qHTS against the NCATS CANVASS Library (AID 1347349); conditions: Panc-1005 viability, CellTiter-Glo luminescence, 72 h; further: potency means the concentration at half of the fitted maximal effect; nearly all actives have a fitted effect of over 60% in size
Method in brief: as §1

[8] = SW1088 Cancer Cell Toxicity qHTS against the NCATS CANVASS Library (AID 1347350); conditions: SW1088 viability, CellTiter-Glo luminescence, 72 h; further: potency means the concentration at half of the fitted maximal effect; nearly all actives have a fitted effect of over 75% in size
Method in brief: as §1

[9] = U-118MG Cancer Cell Toxicity qHTS against the NCATS CANVASS Library (AID 1347351); conditions: U-118MG viability, CellTiter-Glo luminescence, 72 h; further: potency means the concentration at half of the fitted maximal effect
Method in brief: as §1

[10] = COV-362 Cancer Cell Toxicity qHTS against the NCATS CANVASS Library (AID 1347352); conditions: COV-362 viability, CellTiter-Glo luminescence, 72 h; further: potency means the concentration at half of the fitted maximal effect
Method in brief: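 1000 cells/well, 4 h pre-incubation 37 °C/5% CO2; 11-pnt titration; 72 h; CellTiter-Glo 15 min RT, luminescence.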

[11] = A2780 Cisplatin Sensitive Ovarian Cancer Cell Toxicity qHTS against the NCATS CANVASS Library (AID 1347353); conditions: A2780 ovarian cancer viability, ATPLite luminescence, 72 h; further: potency means the concentration at half of the fitted maximal effect; nearly all actives have a fitted effect of over 60% in size
Method in brief: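 750 cells/well, 4 h settle; 11-pt cpd titration; 72 h, 37 °C, 5% CO2; ATPLite 10 min RT; luminescence read.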

[12] = Confirmatory screen NINDS Rhodamine qHTS for Zika virus inhibitors (AID 1347161)
Method in brief: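 Kinetic fluorescence (Ex 480 nm, Em 540 nm) over 15 min with 1.5 microM Rhodamine110 peptide and 25 nM linked protease.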

[13] = molecular target: Lysine-specific demethylase 5B (Homo sapiens) (UniProt Q9UGL1); test: Optimization screen for KDM5B Histone Demethylases FDH coupled qHTS against the LOPAC library (AID 1347166)
Method in brief: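 KDM5BDeltaAP (200nM final) in 50mM HEPES pH 7.5, 0.01% Tween-20 was preincubated with compound for 10 min at room temperature. A substrate mix of 12.5uM H3K4Me3, 25uM a-ketoglutarate, ascorbate, Fe2+, NAD+ and formaldehyde dehydrogenase was then added. NADH fluorescence (340/450 nm) was read initially and after 30 min.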

[14] = Vero cells viability qHTS for Zika virus inhibitors (AID 1347167)
Method in brief: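 To flag cytotoxic protease inhibitors, viability is measured by ATP-dependent luminescence (CellTiter Glo) after cells attached overnight receive compound for 24 to 48 hours in DMEM with 4% FBS.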

[15] = Tertiary RLuc qRT-PCR qHTS assay for Zika virus inhibitors (AID 1347169); further: top concentration of the series differs between compounds; nearly all actives have a fitted effect of over 55% in size
Method in brief: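 Orthogonal cell-based infection assay using recombinant ZIKV-RLuc (Cambodian) in Vero cells; compound added prior to virus at MOI 1-2. Incubation lasts 48-72 hrs at 37 degrees C before live-cell Renilla substrate is added and luminescence measured.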

Chain of Lysine-specific demethylase 5B (Homo sapiens) (Q9UGL1 whole entry, looked up): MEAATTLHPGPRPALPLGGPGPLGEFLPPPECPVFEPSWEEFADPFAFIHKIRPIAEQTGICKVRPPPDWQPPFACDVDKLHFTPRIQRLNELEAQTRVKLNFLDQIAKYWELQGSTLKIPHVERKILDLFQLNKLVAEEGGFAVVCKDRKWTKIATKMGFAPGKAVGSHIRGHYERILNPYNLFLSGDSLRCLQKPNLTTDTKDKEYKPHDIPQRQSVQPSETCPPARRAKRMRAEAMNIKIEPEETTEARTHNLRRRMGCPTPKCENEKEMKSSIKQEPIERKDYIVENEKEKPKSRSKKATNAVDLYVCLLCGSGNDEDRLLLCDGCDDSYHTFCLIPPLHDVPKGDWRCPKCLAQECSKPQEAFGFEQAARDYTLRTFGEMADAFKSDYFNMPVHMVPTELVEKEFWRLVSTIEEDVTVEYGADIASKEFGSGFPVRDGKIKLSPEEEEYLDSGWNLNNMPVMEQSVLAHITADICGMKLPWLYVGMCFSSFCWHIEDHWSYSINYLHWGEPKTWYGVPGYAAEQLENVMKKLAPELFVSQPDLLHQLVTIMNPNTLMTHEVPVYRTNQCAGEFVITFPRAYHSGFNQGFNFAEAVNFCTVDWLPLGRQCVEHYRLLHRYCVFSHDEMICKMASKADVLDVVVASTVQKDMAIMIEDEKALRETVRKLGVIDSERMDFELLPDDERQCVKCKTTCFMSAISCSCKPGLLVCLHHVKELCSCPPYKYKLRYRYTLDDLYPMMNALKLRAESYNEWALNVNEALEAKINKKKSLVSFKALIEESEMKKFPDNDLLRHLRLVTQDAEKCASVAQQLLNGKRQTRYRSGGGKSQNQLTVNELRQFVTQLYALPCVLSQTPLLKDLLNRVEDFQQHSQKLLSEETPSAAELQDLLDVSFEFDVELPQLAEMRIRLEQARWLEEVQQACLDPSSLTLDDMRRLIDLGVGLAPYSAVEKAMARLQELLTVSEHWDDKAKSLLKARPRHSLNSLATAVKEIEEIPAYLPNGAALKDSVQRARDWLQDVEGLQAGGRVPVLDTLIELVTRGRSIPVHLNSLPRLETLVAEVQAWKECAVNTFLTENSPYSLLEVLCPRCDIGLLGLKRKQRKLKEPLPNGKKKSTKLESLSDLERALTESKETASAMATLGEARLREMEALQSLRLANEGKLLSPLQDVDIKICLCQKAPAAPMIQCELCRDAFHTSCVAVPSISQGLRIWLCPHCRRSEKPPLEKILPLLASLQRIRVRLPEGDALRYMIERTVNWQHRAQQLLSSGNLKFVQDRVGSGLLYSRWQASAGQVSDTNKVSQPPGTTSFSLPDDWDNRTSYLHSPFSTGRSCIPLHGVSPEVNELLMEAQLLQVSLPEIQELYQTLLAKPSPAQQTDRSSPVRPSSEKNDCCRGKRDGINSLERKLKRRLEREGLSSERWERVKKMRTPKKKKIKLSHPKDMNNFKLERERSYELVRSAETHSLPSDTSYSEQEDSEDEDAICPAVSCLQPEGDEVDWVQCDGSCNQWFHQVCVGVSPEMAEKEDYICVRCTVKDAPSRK

With `CC(O)(C(=O)C1CC1(CO)COC1OC(CO)C(O)C(O)C1O)C1C(O)CC2C3CC=C4CC(O)CC(O)C4(C)C3C(O)CC21C` (centres undefined) the Potency [1] was “inactive” and the Potency [2] was “inactive”.

In the case of `Nc1nc(OCc2cc(Br)cs2)c2[nH]cnc2n1`, the Potency [1] was “inactive” and the Potency [2] was “inactive”.

In the case of `CCCn1ncc(CN2CCCC(C(=O)c3cccc(OC(C)C)c3)C2)c1C` (centres undefined), the Potency [1] was “inactive” and the Potency [2] was “inactive”.

With `C=CC(=O)N1CCCC(n2nc(-c3ccc(Oc4ccccc4)cc3)c3c(N)ncnc32)C1` (centres undefined) the Potency [2] was “inactive”.

In the case of `CC(=O)OC[C@]12[C@H](OC(C)=O)C(=O)[C@@H]3[C@@H](O)[C@@]14O[C@@]3(C)COC(=O)c1cccnc1[C@@H](C)[C@H](C)C(=O)O[C@@H]([C@H](O)[C@@H]2OC(C)=O)[C@]4(C)O`, the Potency [2] was “inactive”.

For `CC(C)(C)c1ccc2c(c1)CC[C@H]2NC(=O)Nc1cccc2[nH]ncc12`, the Potency [2] was “inactive”.

Compound `CC(=O)O[C@@H]1C[C@]2(C)[C@@]3(CCC4[C@@]5(C)CC[C@H](O[C@@H]6O[C@H](C(=O)O)[C@@H](O)[C@H](OC7OC(CO)C(O)C(O)[C@H]7O[C@@H]7O[C@@H](C)[C@H](O)[C@@H](O)[C@H]7O[C@@H]7OC[C@](O)(CO)[C@H]7O)[C@H]6OC6OC(CO)C(O)C(O)C6O)C(C)(C)C5CC[C@]42C)OC[C@@]12CCC(C)(C)CC23` (some centres undefined) has an activity change, negative = inhibition [2] of -13.3% [at 10.7 µM].

With `O=[N+]([O-])c1cn2c(n1)OC[C@@H](OCc1ccc(-c3ccc(OC(F)(F)F)cc3)nc1)C2` the Potency [1] was “inactive” and the Potency [2] was “inactive”.

In the case of `COC(=O)c1cc2c(C(F)(F)F)cc(-c3ccccc3)cc2n1O`, the Potency [1] was 12.6 µM (active) and the Potency [2] was 15.8 µM (active).

With `CC1=CC2/C=C(\C)CCC(O)C(=O)C(O)CC(=O)C23C(=O)NC(CC(C)C)C3C1C` (centres undefined) the Potency [1] was “inactive” and the Potency [2] was “inactive”.

For `Cc1cc(-c2cc(OC(=O)c3ccccc3)ccc2Cl)cc2nnc(Nc3ccc(OCCN4CCCC4)cc3)nc12`, the Potency [1] was “inactive” and the Potency [2] was “inactive”.

In the case of `CC(C)CC(=O)c1c(O)cc2c(c1O)C(CC(C)C)C1=C(O2)C(C)(C)C(=O)C(C)(C)C1=O` (centres undefined), the Potency [1] was 8.91 µM (active), the Potency [2] was 7.82 µM (active) and the Potency [3] was 18.8 µM (active). The Potency [4] was 13.3 µM (active), the Potency [5] was 13.3 µM (active) and the Potency [6] was 11.8 µM (active). For the same compound, the Potency [7] was 14.9 µM (active), the Potency [8] was 7.49 µM (active) and the Potency [9] was 10.6 µM (active). The Potency [10] was 13.3 µM (active) and the Potency [11] was 16.6 µM (active).

With `Cn1ncc(Cl)c1-c1cc(C(=O)N[C@H](CN)Cc2cccc(F)c2)sc1Cl` the Potency [1] was “inactive” and the Potency [2] was “inactive”.

For `Cc1cc(C)c(-n2cc(C)c3c(Cl)nc(C)nc32)c(C)c1`, the Potency [1] was “inactive” and the Potency [2] was “inactive”.

In the case of `O=C(Nc1ccc(-n2nc(C(F)(F)F)cc2C(F)(F)F)cc1)c1ccncc1F`, the Potency [2] was “inactive”.

For `CC(=O)OC1CC(O)(C(C)C)C2C(OC(=O)c3ccc(O)cc3)C=C(C)C(=O)CC12C` (centres undefined), the Potency [2] was “inactive”.

For `CCc1ccc(-c2nc(CSCC(=O)NCCc3ccccc3)c(C)o2)cc1`, the Potency [2] was “inactive”.

For `C=C1CCC2C(C)(C(=O)O)CCCC2(C)C1CCC1=CCOC1=O` (centres undefined), the Potency [1] was “inactive” and the Potency [2] was “inactive”.

With `Oc1cccc(C2NC(=S)Nc3cccc(F)c32)c1` (centres undefined) the Potency [1] was “inactive” and the Potency [2] was “inactive”.

With `COc1cc(C(=O)NC(=S)Nc2cccc(NC(=O)c3ccccc3)c2)cc(OC)c1OC` the Potency [2] was “inactive”.

In the case of `COc1cc2c(NC3CCN(C(C)C)CC3)nc(N3CCC(F)(F)CC3)nc2cc1OCCCN1CCCC1`, the Potency [2] was “inactive”.

For `COc1cc2c(cc1OCCCN1CCCC1)N=C(N)C21CCC1`, the Potency [1] was “inactive” and the Potency [2] was “inactive”.

In the case of `O=C(Nc1cc(C(F)(F)F)ccc1N1CCCCC1)c1ccncc1`, the Potency [2] was “inactive”.

With `CC1CCCC(O)CC(=O)c2c(O)cc(O)cc2CC(=O)O1` (centres undefined) the Potency [1] was “inactive” and the Potency [2] was “inactive”.

With `O=C(NCCCc1ccccc1)c1cccc(-c2cc(O)c3ncccc3c2)c1` the Potency [1] was 89.1 µM (active), the Potency [2] was “inactive” and the Potency [12] was “inactive”.

In the case of `O=C(NCCN1CCC(n2c(=O)[nH]c3ccccc32)CC1)c1cc2cc(F)ccc2[nH]1`, the Potency [1] was “inactive” and the Potency [2] was “inactive”.

In the case of `O=C(Nc1ccnc(NC(=O)C2CC2)c1)c1c(Cl)cccc1Cl`, the Potency [1] was “inactive” and the Potency [2] was “inactive”.

In the case of `CN[C@H]1CC[C@@H](c2ccc(Cl)c(Cl)c2)c2ccccc21`, the outcome [13] was “inactive”.

In the case of `NCCCC(=O)O`, the outcome [13] was “inactive”.

With `CCC(CC)(NC(=O)C(C)C)C(=O)N[C@@H](CCCN=C(N)N)C(=O)NC1(C(=O)NC(c2ccc(F)cc2)c2ccc(F)cc2)CCCC1` the outcome [14] was “inactive” and the Potency [15] was “inactive”.

In the case of `COc1ccc(CCO[C@@H]2O[C@H](CO[C@H]3OC[C@](O)(CO)[C@H]3O)[C@@H](OC(=O)/C=C/c3ccc(O)c(O)c3)[C@H](O[C@@H]3O[C@@H](C)[C@H](O)[C@@H](O)[C@H]3O)[C@H]2O)cc1OC`, the Potency [15] was “inactive”.

From PubChem BioAssay (NCATS)
